The results in this text go back to PubChem BioAssay (Tox21).

Values without a mark were called inactive. Results filed as inconclusive are left out. Active and inactive are the calls of the source. Unless noted, calls follow the shape of the dose curve; as a rule, active = well fitted curve in the direction sought with a large enough effect in the repeat runs; inconclusive = weak or mixed curves; inactive = no such curve, though single readings can be large; an effect the other way counts as inactive or inconclusive.

A short description of assay [1]: A CellTox Green Cytotoxicity Assay to monitor cytotoxicity in HepG2 cells - 32 hour (AID 1224883). Also: nearly all actives have a fitted effect of over 50% in size. Also: potency is read from the fitted curve at half-maximal effect. In outline: (§1)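 Fluorescent DNA-binding dye, 600 HepG2 cells/well, 5 h preincubation then compound in DMSO; same plates read at 0–40 h, 37 C.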
Assay [2] can be described thus: A CellTox Green Cytotoxicity Assay to monitor cytotoxicity in HEK293 cells - 16 hour (AID 1224888). Also: nearly all actives have a fitted effect of over 35% in size. Also: potency is read from the fitted curve at half-maximal effect. In outline: (§2)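 Homogeneous no-lysis format: HEK293 cell suspension mixed with CellTox Green reagent, seeded, incubated 5 h at 37 C/5% CO2, then dosed by pintool with compound in DMSO.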
Assay [3] in a line: A CellTox Green Cytotoxicity Assay to monitor cytotoxicity in HepG2 cells - 8 hour (AID 1224890). Also: nearly all actives have a fitted effect of over 45% in size. In outline:
as §1

Assay [4] is described as follows: qHTS assay to identify small molecule antagonists of the estrogen receptor alpha (ER-alpha) signaling pathway using the BG1 cell line in the presence of 0.1 nM 17-beta-estradiol - cell viability counter screen (AID 1259241). Also: nearly all actives have a fitted effect of over 40% in size. Also: potency is read from the fitted curve at half-maximal effect. In outline:
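Cells were plated and left 24 hr, compounds in DMSO were pinned in, 17beta-estradiol was added to 0.1 nM final, and after 22 hr CellTiter-Fluor reagent was added for 30 min before fluorescence was read.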

Assay [5] can be described thus: qHTS assay to identify small molecule antagonists of the androgen receptor (AR) signaling pathway using the MDA cell line in the presence of 0.5 nM R1881 - cell viability counter screen (AID 1259242). Also: nearly all actives have a fitted effect of over 45% in size. Also: potency is read from the fitted curve at half-maximal effect. In outline: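 Human breast carcinoma MDA-kb2 cells, cultured without CO2, receive compounds alongside 0.5 nM (final) R1881 agonist. After 16 hr at 37C, viability is taken as live-cell protease signal.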

Assay [6] is described as follows: qHTS assay to identify small molecule phospholipidosis (PLD) inducers (AID 1259344; active = well fitted curve in the direction sought with a large enough effect; an effect the other way counts as inactive or inconclusive). In outline:
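Accumulated phospholipid, stained red by LipidTOX during 24 h compound treatment of HepG2 cells at 37 C, is quantified from images as pit number and intensity, normalised per cell using Hoechst-stained nuclei.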

A short description of assay [7]: qHTS assay to identify small molecule HDAC inhibitors (AID 1259364).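 Also: wild-type HCT-116 cells with endogenous class I/II HDAC activity; top concentration of the series differs between compounds; nearly all actives have a fitted effect of over 45% in size.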 In outline: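 After a 2 hr compound incubation (37C, 5% CO2), HCT-116 cells seeded at 1,500/well the day before received HDAC-Glo reagent; signal read as luminescence after 30 min at room temperature.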
In general terms: qHTS replaces the single test concentration by a dilution series.

The nature of assay [8]: qHTS assay to identify small molecule HDAC inhibitors - cell viability counter screen (AID 1259365). Also: series mostly up to about 92 µM; nearly all actives have a fitted effect of over 50% in size. In outline: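 Counter screen in wild-type HCT-116 cells: compounds dissolved in DMSO are pin-transferred onto overnight-plated cells and left 2hr at 37C. ATP-based CellTiter-Glo luminescence then measures viable cells.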
Assay [9] in a line: qHTS assay to identify small molecule agonists of the sonic hedgehog signaling (Shh) pathway - cell viability counter screen (AID 1259366). Also: nearly all actives have a fitted effect of over 50% in size. In outline:
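Cells are plated at 2,000 per well and left 4hr at 37C, 5% CO2 before compound addition. After 23hr of treatment, CellTiter-Fluor reagent is added for 1hr at 37C and fluorescence is measured.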

Assay [10] can be described thus: qHTS assay to identify small molecule antagonists of the sonic hedgehog signaling (Shh) pathway - cell viability counter screen (AID 1259367). Also: nearly all actives have a fitted effect of over 55% in size. In outline:
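CellTiter-Fluor signal in conditioned medium-stimulated 3T3 Gli1-Luc cells, 23 hr compound exposure, 37C.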

Assay [11] is described as follows: qHTS assay to identify small molecule agonists of the sonic hedgehog signaling (Shh) pathway (AID 1259368; calls by dose curve;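 also: NIH/3T3-derived 3T3Gli1-Luc cells carrying a stable Gli1-driven firefly luciferase reporter; series mostly up to about 92 µM; nearly all actives have a fitted effect of over 15% in size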). In outline:
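Stable NIH/3T3 Gli1-Luc reporter clone; 24 hr cpd exposure after a 4 hr settling period; luminescence endpoint.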

Assay [12] is described as follows: qHTS RealTime-Glo MT Cell Viability Assay in HepG2 cells - 16 hour (AID 1224885). Also: nearly all actives have a fitted effect of over 50% in size. In outline: (§3)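 HepG2 suspension premixed with RealTime-Glo reagents is plated at 600 cells per well and left 5 h at 37 C/5% CO2. Compounds in DMSO then go in, and bioluminescence reflecting viable cell number is recorded over 40 h.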
Assay [13] in a line: qHTS RealTime-Glo MT Cell Viability Assay in HEK293 cells - 24 hour (AID 1224886). Also: nearly all actives have a fitted effect of over 50% in size. Also: potency is read from the fitted curve at half-maximal effect. In outline: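 Reads taken at 0, 8, 16, 24, 32 and 40 h from the same wells. HEK293 cells (600/well) carried RealTime-Glo reagents from seeding, with compound added after a 5 h settle at 37 C.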
Assay [14] can be described thus: qHTS RealTime-Glo MT Cell Viability Assay in HEK293 cells - 8 hour (AID 1224887). Also: nearly all actives have a fitted effect of over 50% in size. Also: potency is read from the fitted curve at half-maximal effect. In outline:
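Measured as luminescence from the same continuously cultured HEK293 wells at successive time points (0, 8, 16, 24, 32, 40 h) after compound addition. Reagent present from seeding; dosing at 5 h; incubation 37 C.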

Assay [15] in a line: qHTS assay to identify small molecule antagonists of the sonic hedgehog signaling (Shh) pathway (AID 1259369; calls by dose curve; also: nearly all actives have a fitted effect of over 45% in size; also: potency is read from the fitted curve at half-maximal effect). In outline: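 Gli1 transcriptional reporter (firefly Luc) in NIH/3T3 background, conditioned-medium activated. 24hr exposure, luminescence endpoint.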
Assay [16] in a line: qHTS RealTime-Glo MT Cell Viability Assay in HepG2 cells - 0 hour (AID 1224889). Also: nearly all actives have a fitted effect of over 50% in size. In outline:
as §3

Assay [17] has as its target Androgen receptor (Homo sapiens) (UniProt P10275). Description: qHTS assay to identify small molecule antagonists of the androgen receptor (AR) signaling pathway using the MDA cell line in the presence of 0.5 nM R1881 (AID 1259243). Also: nearly all actives have a fitted effect of over 50% in size. In outline:
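Cells: MDA-kb2 (MMTV-luc). Stimulus: 0.5 nM R1881. Time: 16 hr, 37C, no CO2. Detection: ONE-Glo luminescence after 30 min at RT.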

A short description of assay [18]: A CellTox Green Cytotoxicity Assay to monitor cytotoxicity in HEK293 cells - 8 hour (AID 1224884). Also: nearly all actives have a fitted effect of over 35% in size. Also: potency is read from the fitted curve at half-maximal effect. In outline:
as §2

Assay [19] has as its target Estrogen receptor (Homo sapiens) (UniProt P03372). Nature of the assay: qHTS assay to identify small molecule antagonists of the estrogen receptor alpha (ER-alpha) signaling pathway using the BG1 cell line in the presence of 0.1 nM 17-beta-estradiol (AID 1259244). Also: nearly all actives have a fitted effect of over 50% in size. Also: potency is read from the fitted curve at half-maximal effect. In outline: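 Seeding of stripped-serum-adapted VM7Luc4E2 cells, 24 h attachment, compound transfer, then 0.1 nM final 17beta-estradiol; after 22 h incubation, ONE-Glo reagent and luminescence reading.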

Estrogen receptor (Homo sapiens), sequence (P03372 whole entry, looked up): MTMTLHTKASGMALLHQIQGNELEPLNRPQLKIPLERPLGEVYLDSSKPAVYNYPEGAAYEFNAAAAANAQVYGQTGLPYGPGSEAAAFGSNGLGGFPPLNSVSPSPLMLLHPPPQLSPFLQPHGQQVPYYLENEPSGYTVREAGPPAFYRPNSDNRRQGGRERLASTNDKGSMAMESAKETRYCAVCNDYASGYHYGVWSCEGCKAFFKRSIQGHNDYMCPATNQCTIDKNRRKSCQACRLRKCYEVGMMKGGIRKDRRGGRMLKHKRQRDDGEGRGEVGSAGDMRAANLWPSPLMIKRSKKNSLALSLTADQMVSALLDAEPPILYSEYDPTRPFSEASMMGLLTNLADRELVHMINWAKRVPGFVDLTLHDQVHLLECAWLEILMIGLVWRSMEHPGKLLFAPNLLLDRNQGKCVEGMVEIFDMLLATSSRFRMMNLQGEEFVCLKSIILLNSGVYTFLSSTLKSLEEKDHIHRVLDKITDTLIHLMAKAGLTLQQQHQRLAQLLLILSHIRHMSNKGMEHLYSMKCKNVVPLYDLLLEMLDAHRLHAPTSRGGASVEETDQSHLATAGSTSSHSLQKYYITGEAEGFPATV
Androgen receptor (Homo sapiens), sequence (P10275 whole entry, looked up): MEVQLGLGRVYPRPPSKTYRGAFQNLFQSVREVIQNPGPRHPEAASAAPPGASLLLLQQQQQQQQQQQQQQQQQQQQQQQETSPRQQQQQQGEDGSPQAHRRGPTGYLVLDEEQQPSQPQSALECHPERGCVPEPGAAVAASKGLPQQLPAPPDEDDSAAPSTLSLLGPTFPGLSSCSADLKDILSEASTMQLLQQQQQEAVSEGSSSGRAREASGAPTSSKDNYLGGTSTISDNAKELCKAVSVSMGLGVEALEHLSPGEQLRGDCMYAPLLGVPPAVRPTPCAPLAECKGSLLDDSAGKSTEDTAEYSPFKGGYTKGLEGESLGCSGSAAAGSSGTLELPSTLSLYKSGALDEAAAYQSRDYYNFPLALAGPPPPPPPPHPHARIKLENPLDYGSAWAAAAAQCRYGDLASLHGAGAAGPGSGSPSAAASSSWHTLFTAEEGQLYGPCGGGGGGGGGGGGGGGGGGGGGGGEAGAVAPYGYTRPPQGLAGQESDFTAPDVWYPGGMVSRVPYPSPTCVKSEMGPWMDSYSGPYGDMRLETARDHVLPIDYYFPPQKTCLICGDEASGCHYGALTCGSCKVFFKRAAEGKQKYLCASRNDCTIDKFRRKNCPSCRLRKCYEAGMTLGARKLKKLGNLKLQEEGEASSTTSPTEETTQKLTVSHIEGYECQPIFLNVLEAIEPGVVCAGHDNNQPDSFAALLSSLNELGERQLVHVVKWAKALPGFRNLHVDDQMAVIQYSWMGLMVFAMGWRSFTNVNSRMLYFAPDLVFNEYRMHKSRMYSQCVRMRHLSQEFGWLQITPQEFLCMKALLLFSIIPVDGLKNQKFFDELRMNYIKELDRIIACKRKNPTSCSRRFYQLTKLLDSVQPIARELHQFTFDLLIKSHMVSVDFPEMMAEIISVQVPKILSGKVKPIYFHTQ

For the compound `COC(=O)C1=C(C)NC(C)=C(C(=O)OCCN2CCN(C(c3ccccc3)c3ccccc3)CC2)C1c1cccc([N+](=O)[O-])c1` (stereo not given), the Potency result in assay [1], in assay [2], in assay [3], in [4], in [5] and in [6] was “inactive” throughout. Besides, the Potency entry in assay [7], in [8], in [9], in assay [10] and in assay [11] was “inactive” each time.
Consider `CCCCCCC1CCCC(=O)O1` (stereo not given), for which the Potency entry in assay [1], in [12], in assay [13], in assay [14], in assay [2] and in assay [3] was “inactive” each time. In addition, the Potency entry in [4], in assay [5], in assay [7], in assay [8], in [9] and in [10] was “inactive” in each case. Besides, the Potency entry in assay [11] and in assay [15] was “inactive” each time.
In the case of `Nc1ccc(C(=O)O)c(O)c1`, the Potency entry in assay [1], in assay [12], in [13], in [14], in assay [2] and in assay [16] was “inactive” each time. Moreover, the Potency result in [4], in assay [5], in assay [17], in [6], in [8] and in [9] was “inactive” throughout. Also, the Potency entry in assay [10], in assay [11] and in assay [15] was “inactive” in each case.
Turning to `C=C(C)c1cccc(C(=C)C)c1`, the Potency entry in [1], in assay [18], in assay [12], in assay [13], in assay [14] and in assay [2] was “inactive” in each case. Further, the Potency result in assay [3], in [4], in assay [5], in assay [19], in assay [7] and in assay [8] was “inactive” throughout. The Potency entry in [9], in assay [10], in assay [11] and in assay [15] was “inactive” each time.
As to `CCC(COC(=O)CCS)(COC(=O)CCS)COC(=O)CCS`, the Potency entry in assay [1], in [18], in [12], in assay [13], in [14] and in assay [2] was “inactive” each time. In addition, the Potency entry in assay [3], in assay [5], in [19], in assay [7], in assay [8] and in assay [9] was “inactive” each time. For the same compound, the Potency result in assay [10], in assay [11] and in assay [15] was “inactive” throughout.
`S=C([S-])NCCNC(=S)[S-].S=C([S-])NCCNC(=S)[S-].[Mn+2].[Zn+2]`: the Potency entry in [1], in assay [18], in assay [12], in [14], in assay [2] and in assay [16] was “inactive” in each case. Further, the Potency entry in assay [3], in assay [4], in assay [5], in assay [7], in [8] and in [11] was “inactive” in each case.
Take `CCCCCCCC`: the Potency entry in assay [1], in [18], in [12], in assay [13], in [14] and in [2] was “inactive” throughout. Besides, the Potency result in assay [3], in [4], in [5], in assay [19], in [7] and in [8] was “inactive” each time. For the same compound, the Potency result in assay [9], in assay [11] and in assay [15] was “inactive” each time.
Consider `CCCCCCCCCCCCOC(=O)c1ccc(O)cc1`, for which the Potency entry in assay [1], in assay [12], in assay [2], in assay [16], in [3] and in assay [5] was “inactive” in each case. In addition, the Potency entry in [8], in assay [9], in [11] and in assay [15] was “inactive” in each case.
Regarding `CC[C@H](C)COC(=O)/C=C/c1ccc(N=Cc2ccc(OC)cc2)cc1`, the Potency result in [18], in assay [12], in [2], in assay [16], in [3] and in assay [4] was “inactive” in each case. In addition, the Potency result in assay [5], in assay [8], in [9], in assay [11] and in assay [15] was “inactive” throughout. Moreover, the Potency in [13] is 21.8 µM (active).
For `CC(C)(C)C1CCC(=O)CC1`, the Potency entry in [1], in assay [12], in assay [13], in [14], in assay [2] and in [3] was “inactive” in each case. Further, the Potency result in assay [4], in [5], in [19], in assay [7], in assay [8] and in assay [9] was “inactive” each time. For the same compound, the Potency result in assay [11] was “inactive”. Besides, the Potency in [15] is 30.6 µM (active).
With `COc1ccc2c(c1)c(CC(=O)OC/C=C(\C)CC/C=C(\C)CCC=C(C)C)c(C)n2C(=O)c1ccc(Cl)cc1`, the Potency result in assay [1], in [12], in assay [13], in assay [2], in [16] and in assay [3] was “inactive” each time. For the same compound, the Potency entry in assay [4], in [5], in assay [19], in [7], in assay [8] and in assay [9] was “inactive” in each case. Besides, the Potency result in assay [10], in [11] and in assay [15] was “inactive” in each case.
With `CCCCCCCCCCCCOCCOCCOCCOCCOCCOCCOCCOCCOCCO`, the Potency in [1] was 23.9 µM (active); in assay [18] it was 16.9 µM (active); in assay [13], 5.35 µM (active); in [14] it was 10.7 µM (active); in assay [2], 12 µM (active); in assay [4], 13.3 µM (active). Also, the figures for the Potency in [5], in [19] and in assay [15] were 21.1 µM (active), 6.68 µM (active) and 7.5 µM (active), respectively. In addition, the Potency result in assay [16], in assay [6], in assay [7], in [8], in assay [9] and in [10] was “inactive” each time. In addition, the Potency result in assay [11] was “inactive”.
